Screens as filed in PubChem BioAssay.
Shown is part of a subset that was picked to be rich in hits.
HTT aggregate – qHTS Multiplex Assay to Identify Dual Action Probes in a Cell Model of Huntington: Aggregate Formation (GFP); PC12 HttQ103-GFP aggregates, Acumen cytometry, 40 h; Potency, µM (titrated, usually from 46.1 µM), for the others: top-dose activity change, negative = inhibition, most hits filed as inhibitors; 220,000 tested, 1.1% active; AID 1688, 2009; further: potency means the concentration at half of the fitted maximal effect; on the % scale 0 is the no-effect control and ±100 the full control effect; nearly all actives have a fitted effect of over 60% in size
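Inducible Q103 Huntingtin exon 1–GFP PC12 line, 1500 cells/well in phenol red free DMEM with 5% equine and 5% calf serum. Tebufenozide 100 nM induced expression; compounds titrated; aggregates quantified by cytometry.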
HTT ATP protect – qHTS Multiplex Assay to Identify Dual Action Probes in a Cell Model of Huntington: Cytoprotection (ATP); 230,000 tested, 0.14% active; Potency, µM (series often up to 56.4 µM), for inactives: cytoprotection (ATP increase), usual class: activators; PC12 HTT-Q103 induced, cytoprotection, ATP luminescence, 40 h; further: potency means the concentration at half of the fitted maximal effect; % of control where 0% means no effect; nearly all actives have a fitted effect of over 45% in size
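Quantitative HTS on tebufenozide-induced (100 nM) PC12 cells expressing HTTQ103 exon 1–GFP; compounds tested as a concentration series; survival measured via cellular ATP.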
PNC inhibitor – High Content Assay for Compounds that inhibit the Assembly of the Perinucleolar Compartment; 140,000 tested, 3.1% active; AID 2417, 2010; PC3M PTB-GFP, PNC prevalence imaging, 16 h; active compounds read low; activity change (PNC), negative = inhibition, % at 10 µM;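 active means readout at or below -70, meaning at least 70% loss of cells showing the perinucleolar compartment, a nuclear body marking cancer cells; inconclusive means readout between -30 and a set limit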;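 further: plate controls were DMSO wells for no effect and camptothecin positive control wells for full effect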
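Read-out is percentage of cells bearing a perinucleolar compartment, from automated 20x imaging of fixed, Hoechst-stained PC3M PTB-GFP cells. Cells were seeded 4 h, then exposed 16 h to compound (23 nl of library stock) in duplicate plates.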
* marks the source's active call; other numbers are inactive results; ? = inconclusive; . = no result shown; [ ] = dose if it differs, or a comment. Unless noted, the call rests on the fitted dose curve; in most records, active means well fitted curve in the direction sought with a large enough effect; inconclusive means small, poorly fitted or top-dose-only effect, or another doubt; inactive means no such curve, though single readings can be large; an effect the other way counts as inactive or inconclusive.

SMILES	HTT aggregate	HTT ATP protect	PNC inhibitor
COc1ccc(CN(C(C)=O)c2cccc(C)c2C)cc1	-6%	-38%	-107*
Cc1nn(-c2ccccc2)c(C)c1C(=O)OCC(N)=O	25%	9%[10 µM]	.
Cc1ccccc1C(=O)N/N=C1\SCC(=O)N1Cc1ccco1	2%[9.22 µM]	-14%[10 µM]	.
COc1ccc(S(=O)(=O)Nc2ccccc2C)cc1	-8%	-26%	?
COc1cccc(-n2c(SC3CCOC3=O)nc3ccccc3c2=O)c1 (centres undefined)	5%	6%[10 µM]	-100*
Cn1c(SCCOc2ccccc2Cl)nnc1-c1cccs1	11%	-2%[1.9 µM]	4
CCOC(=O)c1ccc2nc(Nc3nc4ccc(F)cc4s3)sc2c1	27%	.	-107*
O=C(Cc1cccc2ccccc12)Nc1ccc2c(c1)C(=O)NC2=O	22%	-7%	.
CCOc1ccc2nc(SCC(=O)NC3CCCc4ccccc43)sc2c1 (centres undefined)	-22%	16%[10 µM]	15
O=C(CSc1nc2c(sc3ccccc32)c(=O)n1CCCN1CCCC1)NCc1ccccc1	20%	3%[10 µM]	.
Oc1ccc(Br)cc1-c1nc2cnccn2c1NC1CCCC1	20µM*	15%	-5
Nc1nc2ccccc2n1C(=O)CCc1ccccc1	-9%	-34%	-87*
CN(CCOC(=O)c1ccc2c(c1)OCCO2)C(C)(C)C	4%	2%[10 µM]	17
CCOC(=O)c1cc(-c2ccccc2)n(CC(=O)Nc2cccc(OC)c2)c1C	-15%	-17%[10 µM]	?
O=c1cnc2cnc(Nc3ccccc3)nc2n1C1CC1	.	20µM*	.
CC1(N2CCCCC2)CC2(O)C(=[N+]1[O-])CCC/C2=N\O (centres undefined)	3%	14%[10 µM]	1
COCCn1c(SCC(=O)N2CCc3ccccc32)nc2c(c1=O)SC(C)C2 (centres undefined)	13%[9.22 µM]	10%[10 µM]	.
Cc1ccc(OC(C)c2nnc(N)s2)cc1Cl (centres undefined)	-24%	14%	-14
Cc1nnc(N(Cc2ccccc2)C(=O)c2cnccn2)s1	-5%	-12%[10 µM]	-88*
COc1ccc(S(=O)(=O)N2CCN(Cc3ccc(Cl)cc3)CC2)cc1	2%	11%[1.9 µM]	15
C=CCNC(=S)Nc1ccc2nc(C)oc2c1	7%	-3%[10 µM]	.
CCN(c1cccc(C)c1)S(=O)(=O)c1ccc2c3c(cccc13)C(=O)N2	?	-15%[1.9 µM]	?
OC(c1cccs1)(c1cccs1)C1C[N+]2(CF)CCC1CC2 (centres undefined)	-4%	11%[10 µM]	-98*
CCOC(=O)c1cccc(NC(=O)CSc2nnc(COc3ccccc3)n2CC)c1	6%	19%[10 µM]	-15
CCCN1CCN(CCCNC(=O)c2cc3c(=O)[nH]c4ccccc4c3s2)CC1	-21%	-14%	.
SMILES	HTT aggregate	HTT ATP protect	PNC inhibitor
CC(C)N(Cc1nc(-c2ccccc2)no1)C(=O)Cc1ccccc1	24%	-8%	?
Cc1ncsc1C(=O)O	-15%[9.22 µM]	11%[10 µM]	.
Cc1cc(C)n(-c2nnc3n2N=C(c2ccccc2)CS3)n1	-7%	-13%[0.074 µM]	-135*
CCC(C)(C)C(=O)Nc1cc([N+](=O)[O-])ccc1F	?	4%[10 µM]	-27
COc1cccc(/C=N/NC(=O)CN2CC(c3ccccc3)CC2=O)c1O (centres undefined)	3.5µM*	.	25
Cc1c(C#N)c2ccccc2n1CC(=O)NCCc1c[nH]c2ccccc12	-4%	-18%	?
CCOc1ccc(NC(=O)c2ccccc2OC)cc1	8%	-74%	?
O=S(=O)(NC1CCCC1)c1ccc(S(=O)(=O)N2CCc3ccccc32)cc1	11µM*	27%[10 µM]	3
Cc1ccc(C)c2[nH]c(=O)c(CCNC(=O)C(C)C)cc12	-14%	24%[10 µM]	?
S=C(Nc1ccccc1Cl)N1CCCC(c2ccccc2)=N1	1%[9.22 µM]	-3%[10 µM]	.
c1ccc(-c2c(-c3ccccc3)n(Cc3ccco3)c3ncnc(NCCCn4ccnc4)c23)cc1	?	-90%	-16
Cc1ccc(N(C(=O)CCl)C(C(=O)NC2CCCCC2)c2cccnc2)cc1C (centres undefined)	3.5µM*	-86%[10 µM]	?
COc1ccc(-c2ccoc2)cc1[C@H]1[C@H]2C=CC[C@@H](C)[C@@H]2C(=O)N1Cc1ccccc1	31%[9.22 µM]	-4%[10 µM]	.
COc1ccccc1Oc1ccc(S(=O)(=O)N2CCN(C)CC2)cc1	-3%	-10%	.
CCNc1nc(OC)nc(Oc2ccc(=O)n(-c3ccccc3)n2)n1	-3%	-15%[10 µM]	-94*
CC(C)(C)n1nnnc1C(c1cc2cc3c(cc2[nH]c1=O)OCO3)N1CCN(c2ccccc2)CC1 (centres undefined)	24%	-25%[10 µM]	26
C[C@@H](CCC(=O)O)C(=O)O	.	0%[10 µM]	.
CC(=O)c1ccc(OCC(=O)c2ccc(-c3ccccc3)cc2)cc1	-12%	.	-87*
CCCCCCNc1nc(NCc2ccco2)nc(OCC)n1	10µM*	-59%	?
CCCC(=O)Nc1cccc(-c2nc3ccccc3o2)c1	-9%	?	-107*
CCOC(=O)c1ccc(NC(=O)COc2cc3oc(=O)c(CC(C)O)c(C)c3cc2Cl)cc1 (centres undefined)	7%[9.22 µM]	4%[10 µM]	.
COc1ccc(S(=O)(=O)Nc2ccncc2)c(C)c1C	18%	.	.
COc1ccccc1OCC(=O)NNC(=O)c1ccoc1C	21%	.	46
COc1cccc(-c2nc(=S)c3c(n2Cc2ccco2)CCCC3)c1	11%	-18%	?
CC(C)CC(C)NC(=O)c1ccc(C(F)(F)F)cc1 (centres undefined)	10%[9.22 µM]	8%[10 µM]	.
SMILES	HTT aggregate	HTT ATP protect	PNC inhibitor
Clc1ccc(CSc2ncn[nH]2)cc1	-9%	-1%	-21
COc1ccc(C(C)(C)C)cc1NC(=O)COC(=O)C(C)C	?	-34%	.
CCCC/C(O)=C1\C(=O)CC(C)(C)CC1=Nc1ccccc1OC	-3%	-10%	-28
Cc1csc(NC(=O)C(CC(C)C)NS(=O)(=O)c2ccc3c(c2)oc(=O)n3C)n1 (centres undefined)	19%	-14%	-82*
Cc1cc(C(=O)COc2cccc3cccnc23)c(C)n1C	0%	-58%[10 µM]	?
O=C(Nc1cccc(F)c1)N1CC2(CCN(S(=O)(=O)c3ccccc3)CC2)C1	.	6%	.
CCn1c(CNC(=O)Cc2ccc(OC)cc2)nnc1SCC(=O)Nc1nccs1	7%	-8%[0.074 µM]	-20
COc1ccccc1N1CCN(CCCCN2C(=O)c3ccccc3C2=O)CC1	.	-15%	.
CCOc1nc(SCCOc2ccc(C)cc2)nc(N(C)C)n1	2%	-9%[10 µM]	-16
Cc1ccc(-n2c(Cc3cccn3C)nnc2SCC(=O)Nc2nnc(C)s2)cc1	?	-2%[10 µM]	5
COc1ccc(NC(=O)CSc2ccccc2)cc1S(=O)(=O)N1CCCCC1	19%	8%[10 µM]	-81*
Fc1ccc2[nH]c3c(N4CCN(c5ccccc5)CC4)ncnc3c2c1	22µM*	30%[1.9 µM]	-126*
COc1cccc(C2CC(C(F)(F)F)n3ncc(C(=O)NCC4CCCO4)c3N2)c1 (centres undefined)	26%	-5%	7
